Inhibition data for six compounds are collected here from ChEMBL document CHEMBL1961873, “Compounds: GSK PKIS; Assays: Nanosyn kinase panel” (2012).

One may read the inhibition as the drop in the measured response relative to a control, in per cent.

Experiment [1] has as its target Serine/threonine-protein kinase pim-2 (Homo sapiens) (UniProt Q9P1W9). Conditions: at 1 µM.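 Further: each value is a mean of the inhibition measurements against the kinase.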
For experiment [2], the target named is Serine/threonine-protein kinase pim-3 (Homo sapiens) (UniProt Q86V86). Conditions: at 0.1 µM.
For experiment [3] the target is unchanged. Conditions: at 1 µM.
In experiment [4] the target is T1, MAP kinase-activated protein kinase 5 (Homo sapiens) (UniProt Q8IW41).
T1 sequence (whole entry): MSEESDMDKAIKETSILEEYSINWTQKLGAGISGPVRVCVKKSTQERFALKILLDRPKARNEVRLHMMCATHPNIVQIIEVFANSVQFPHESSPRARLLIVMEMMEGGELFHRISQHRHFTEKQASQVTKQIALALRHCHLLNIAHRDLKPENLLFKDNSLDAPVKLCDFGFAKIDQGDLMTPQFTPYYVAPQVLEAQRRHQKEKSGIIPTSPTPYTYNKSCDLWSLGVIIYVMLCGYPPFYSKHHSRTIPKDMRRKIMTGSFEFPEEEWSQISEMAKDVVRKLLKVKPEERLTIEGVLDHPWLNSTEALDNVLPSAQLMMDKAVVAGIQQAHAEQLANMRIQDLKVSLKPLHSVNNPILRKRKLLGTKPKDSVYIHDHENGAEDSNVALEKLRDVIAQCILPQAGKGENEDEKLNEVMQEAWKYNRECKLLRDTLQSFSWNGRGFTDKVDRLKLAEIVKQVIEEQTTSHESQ
Conditions: at 0.1 µM.

In experiment [5] the target is T1, MAP kinase-activated protein kinase 5 (Homo sapiens). The note with it: at 1 µM.
The target in experiment [6] is Serine/threonine-protein kinase SIK1 (Homo sapiens) (UniProt P57059). Conditions: at 0.1 µM.
For experiment [7] the target is unchanged. Conditions: at 1 µM.
Experiment [8] addresses Serine/threonine-protein kinase SIK2 (Homo sapiens) (UniProt Q9H0K1). Conditions: at 0.1 µM.
For experiment [9] the target is unchanged. Conditions: at 1 µM.
The target in experiment [10] is T2, Serine/threonine-protein kinase TBK1 (Homo sapiens) (UniProt Q9UHD2).
T2 sequence (whole entry): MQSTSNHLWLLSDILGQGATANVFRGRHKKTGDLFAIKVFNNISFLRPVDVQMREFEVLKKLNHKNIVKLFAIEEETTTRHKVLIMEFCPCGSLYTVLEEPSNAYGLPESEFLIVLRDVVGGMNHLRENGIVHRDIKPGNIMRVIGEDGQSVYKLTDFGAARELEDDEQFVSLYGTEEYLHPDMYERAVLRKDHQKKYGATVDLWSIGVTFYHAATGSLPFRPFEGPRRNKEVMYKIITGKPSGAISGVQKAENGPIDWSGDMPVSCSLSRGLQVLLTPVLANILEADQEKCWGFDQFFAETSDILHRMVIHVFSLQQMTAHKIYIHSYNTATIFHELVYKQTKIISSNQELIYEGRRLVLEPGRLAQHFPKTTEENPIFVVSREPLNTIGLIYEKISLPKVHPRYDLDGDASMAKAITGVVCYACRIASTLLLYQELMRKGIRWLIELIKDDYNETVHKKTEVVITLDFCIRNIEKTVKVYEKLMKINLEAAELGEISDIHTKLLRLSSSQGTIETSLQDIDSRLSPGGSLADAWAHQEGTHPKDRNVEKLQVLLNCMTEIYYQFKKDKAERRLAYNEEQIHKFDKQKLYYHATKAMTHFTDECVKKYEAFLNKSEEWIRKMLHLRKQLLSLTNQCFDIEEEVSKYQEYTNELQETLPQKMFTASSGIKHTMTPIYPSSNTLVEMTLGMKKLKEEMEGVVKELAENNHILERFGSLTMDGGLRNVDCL
The note with it: at 0.1 µM.

For experiment [11], the target named is T2, Serine/threonine-protein kinase TBK1 (Homo sapiens). The note with it: at 1 µM.
Experiment [12] has as its target T3, Testis-specific serine/threonine-protein kinase 1 (Homo sapiens) (UniProt Q9BXA7).
T3 sequence (whole entry): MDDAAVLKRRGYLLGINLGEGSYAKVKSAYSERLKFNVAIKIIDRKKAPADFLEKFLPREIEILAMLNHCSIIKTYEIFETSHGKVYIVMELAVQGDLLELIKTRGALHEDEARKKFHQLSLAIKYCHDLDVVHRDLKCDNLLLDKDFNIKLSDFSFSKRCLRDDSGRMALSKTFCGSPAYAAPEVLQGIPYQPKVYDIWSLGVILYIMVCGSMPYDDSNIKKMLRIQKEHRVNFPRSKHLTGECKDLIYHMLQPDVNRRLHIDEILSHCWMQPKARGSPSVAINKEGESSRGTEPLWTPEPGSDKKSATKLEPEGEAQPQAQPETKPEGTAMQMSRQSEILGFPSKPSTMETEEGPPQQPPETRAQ
The note with it: at 0.1 µM.

Experiment [13] deals with T3, Testis-specific serine/threonine-protein kinase 1 (Homo sapiens). The note with it: at 1 µM.
In experiment [14] the target is T4, Testis-specific serine/threonine-protein kinase 2 (Homo sapiens) (UniProt Q96PF2).
T4 sequence (whole entry): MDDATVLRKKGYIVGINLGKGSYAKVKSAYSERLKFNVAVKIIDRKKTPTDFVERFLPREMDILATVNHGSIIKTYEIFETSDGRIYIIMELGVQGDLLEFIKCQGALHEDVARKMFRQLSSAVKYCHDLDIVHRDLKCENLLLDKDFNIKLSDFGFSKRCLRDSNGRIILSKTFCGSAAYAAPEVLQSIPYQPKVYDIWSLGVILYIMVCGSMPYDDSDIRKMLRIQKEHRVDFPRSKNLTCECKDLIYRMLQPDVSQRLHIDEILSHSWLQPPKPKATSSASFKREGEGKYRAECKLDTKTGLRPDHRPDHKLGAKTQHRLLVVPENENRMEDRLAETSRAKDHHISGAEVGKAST
The note with it: at 0.1 µM.

Experiment [15] has as its target T4, Testis-specific serine/threonine-protein kinase 2 (Homo sapiens). Conditions: at 1 µM.
Experiment [16] addresses Casein kinase I isoform alpha (Homo sapiens) (UniProt P48729). Conditions: at 0.1 µM.
For experiment [17] the target is unchanged. Conditions: at 1 µM.
In experiment [18] the target is Casein kinase I isoform gamma-1 (Homo sapiens) (UniProt Q9HCP0). Conditions: at 0.1 µM.
Experiment [19] shares this target. Conditions: at 1 µM.
For experiment [20], the target named is Casein kinase I isoform gamma-2 (Homo sapiens) (UniProt P78368). The note with it: at 0.1 µM.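 Further: values are mean inhibition figures reported as part of the GSK PKIS dataset.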
Casein kinase I isoform gamma-2 (Homo sapiens), sequence (P78368 whole entry, looked up, canonical isoform): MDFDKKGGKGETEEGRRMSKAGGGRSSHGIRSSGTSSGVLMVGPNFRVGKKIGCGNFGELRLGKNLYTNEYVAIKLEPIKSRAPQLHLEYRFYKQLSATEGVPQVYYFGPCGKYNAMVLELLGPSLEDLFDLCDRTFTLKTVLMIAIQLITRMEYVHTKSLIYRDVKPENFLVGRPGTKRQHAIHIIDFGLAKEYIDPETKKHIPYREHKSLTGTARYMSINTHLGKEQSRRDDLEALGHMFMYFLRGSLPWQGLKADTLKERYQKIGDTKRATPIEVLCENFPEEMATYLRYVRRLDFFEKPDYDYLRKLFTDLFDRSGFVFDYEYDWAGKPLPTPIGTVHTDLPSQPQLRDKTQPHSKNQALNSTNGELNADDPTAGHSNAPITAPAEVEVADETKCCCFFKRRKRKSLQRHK

Serine/threonine-protein kinase SIK2 (Homo sapiens), sequence (Q9H0K1 whole entry, looked up): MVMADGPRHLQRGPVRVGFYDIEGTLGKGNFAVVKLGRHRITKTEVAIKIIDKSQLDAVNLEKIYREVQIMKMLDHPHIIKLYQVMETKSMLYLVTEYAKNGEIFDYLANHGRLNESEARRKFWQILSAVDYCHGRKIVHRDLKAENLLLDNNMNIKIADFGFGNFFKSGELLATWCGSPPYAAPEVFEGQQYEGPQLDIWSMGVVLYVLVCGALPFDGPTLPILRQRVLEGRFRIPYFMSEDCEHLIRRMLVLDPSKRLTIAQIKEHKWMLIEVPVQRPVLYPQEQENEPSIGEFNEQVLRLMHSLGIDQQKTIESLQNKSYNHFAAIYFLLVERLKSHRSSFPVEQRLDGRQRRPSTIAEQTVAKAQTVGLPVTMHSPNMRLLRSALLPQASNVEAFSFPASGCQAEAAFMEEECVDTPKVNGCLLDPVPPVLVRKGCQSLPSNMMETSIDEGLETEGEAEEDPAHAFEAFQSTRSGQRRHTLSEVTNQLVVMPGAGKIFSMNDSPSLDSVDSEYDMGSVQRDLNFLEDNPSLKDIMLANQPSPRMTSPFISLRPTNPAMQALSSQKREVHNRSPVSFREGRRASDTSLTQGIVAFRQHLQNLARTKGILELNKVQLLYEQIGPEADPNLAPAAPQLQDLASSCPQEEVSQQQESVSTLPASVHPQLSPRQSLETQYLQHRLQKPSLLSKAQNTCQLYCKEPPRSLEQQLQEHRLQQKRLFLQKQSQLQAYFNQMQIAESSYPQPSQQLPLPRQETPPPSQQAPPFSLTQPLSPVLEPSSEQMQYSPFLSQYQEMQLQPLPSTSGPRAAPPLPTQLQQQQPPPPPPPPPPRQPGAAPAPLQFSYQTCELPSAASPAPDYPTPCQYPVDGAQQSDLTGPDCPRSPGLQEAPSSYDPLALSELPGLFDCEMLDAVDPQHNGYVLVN
Casein kinase I isoform gamma-1 (Homo sapiens), sequence (Q9HCP0 whole entry, looked up, canonical isoform): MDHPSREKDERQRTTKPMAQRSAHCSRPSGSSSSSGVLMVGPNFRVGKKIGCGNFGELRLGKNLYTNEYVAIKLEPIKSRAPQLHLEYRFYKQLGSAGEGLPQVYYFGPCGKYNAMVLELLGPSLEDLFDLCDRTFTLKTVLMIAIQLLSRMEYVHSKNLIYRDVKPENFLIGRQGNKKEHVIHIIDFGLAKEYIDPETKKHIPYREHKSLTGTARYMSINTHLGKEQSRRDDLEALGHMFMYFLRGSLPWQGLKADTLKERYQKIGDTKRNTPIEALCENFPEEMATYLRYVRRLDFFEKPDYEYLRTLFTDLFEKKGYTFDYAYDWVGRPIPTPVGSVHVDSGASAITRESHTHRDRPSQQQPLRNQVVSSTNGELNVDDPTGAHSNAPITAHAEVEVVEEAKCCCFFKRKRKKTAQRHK
Casein kinase I isoform alpha (Homo sapiens), sequence (P48729 2-337 limits assumed): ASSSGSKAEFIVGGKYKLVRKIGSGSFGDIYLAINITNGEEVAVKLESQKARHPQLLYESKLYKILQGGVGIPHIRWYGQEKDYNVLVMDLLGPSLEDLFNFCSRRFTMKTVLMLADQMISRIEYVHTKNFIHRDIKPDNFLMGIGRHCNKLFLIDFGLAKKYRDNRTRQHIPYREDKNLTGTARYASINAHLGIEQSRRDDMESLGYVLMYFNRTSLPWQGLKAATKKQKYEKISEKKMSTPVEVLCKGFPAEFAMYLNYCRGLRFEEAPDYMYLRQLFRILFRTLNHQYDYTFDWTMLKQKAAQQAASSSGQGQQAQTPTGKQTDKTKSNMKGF
Serine/threonine-protein kinase SIK1 (Homo sapiens), sequence (P57059 whole entry): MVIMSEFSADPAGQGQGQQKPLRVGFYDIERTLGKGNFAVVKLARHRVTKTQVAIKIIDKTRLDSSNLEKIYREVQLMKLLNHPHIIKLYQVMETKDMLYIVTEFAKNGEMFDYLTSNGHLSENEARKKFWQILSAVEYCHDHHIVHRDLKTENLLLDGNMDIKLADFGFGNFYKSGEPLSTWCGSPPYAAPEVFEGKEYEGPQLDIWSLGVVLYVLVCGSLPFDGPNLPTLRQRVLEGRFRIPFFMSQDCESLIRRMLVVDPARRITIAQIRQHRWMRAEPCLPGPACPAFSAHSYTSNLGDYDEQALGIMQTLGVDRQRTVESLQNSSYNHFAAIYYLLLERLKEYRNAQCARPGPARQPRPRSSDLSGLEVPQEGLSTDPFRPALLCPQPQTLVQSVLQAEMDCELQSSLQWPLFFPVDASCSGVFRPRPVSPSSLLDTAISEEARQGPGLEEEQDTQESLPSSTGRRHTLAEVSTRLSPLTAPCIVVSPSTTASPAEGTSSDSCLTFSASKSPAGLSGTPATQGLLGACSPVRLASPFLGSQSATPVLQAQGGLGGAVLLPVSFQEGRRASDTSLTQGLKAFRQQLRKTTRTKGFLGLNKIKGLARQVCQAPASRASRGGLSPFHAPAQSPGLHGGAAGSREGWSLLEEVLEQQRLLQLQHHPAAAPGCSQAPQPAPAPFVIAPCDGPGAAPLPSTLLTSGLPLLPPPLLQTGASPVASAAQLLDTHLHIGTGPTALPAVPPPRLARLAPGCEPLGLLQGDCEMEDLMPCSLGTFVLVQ
Serine/threonine-protein kinase pim-2 (Homo sapiens), sequence (Q9P1W9 whole entry, looked up): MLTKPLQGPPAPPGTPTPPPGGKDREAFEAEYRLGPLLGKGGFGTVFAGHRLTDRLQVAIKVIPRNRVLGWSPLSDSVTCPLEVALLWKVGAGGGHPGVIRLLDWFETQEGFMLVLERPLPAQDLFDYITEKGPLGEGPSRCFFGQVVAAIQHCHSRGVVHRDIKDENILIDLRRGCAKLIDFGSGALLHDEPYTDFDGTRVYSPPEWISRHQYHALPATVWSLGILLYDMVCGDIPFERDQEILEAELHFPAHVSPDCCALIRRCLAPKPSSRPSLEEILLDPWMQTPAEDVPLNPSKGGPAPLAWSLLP

On to `COc1cccc(/C=N/Nc2ncnc3c2cnn3-c2cccc(OC)c2)c1`, for which the inhibition was -0.53% in [1]; 0.38% in experiment [2]; 0.16% in experiment [3]; 0.99% in [4]; 1.08% in [5]; 5.07% in experiment [6]. For the same compound, the inhibition worked out at 8.61% in [7]; 5.87% in experiment [8]; 6.63% in experiment [9]; 3.28% in experiment [10]; 1.31% in [11]; 3.46% in [12]. Moreover, the inhibition in experiment [13] stood at 3.86%; in experiment [14] it was 2.47%; in experiment [15] it was 1.38%; in experiment [16] it was 3.37%; in experiment [17], 6.05%; in [18], 2.82%. Also, the inhibition was 3.51% in experiment [19] and 3.16% in [20].
As to `NS(=O)(=O)c1ccc(N/N=C2\C(=O)Nc3ccc(C(=O)NCCCn4ccnc4)cc32)cc1`, the inhibition in [1] amounted to 7.42%; in [2] it was 3.06%; in experiment [3], 18.9%; in experiment [4] it was 1.4%; in experiment [5], 4.54%; in experiment [6], 7.49%. Besides, the inhibition in experiment [7] is 13.9%; in experiment [8], 9.61%; in [9] it was 12.7%; in experiment [10], 3.93%; in experiment [11], 30.4%; in experiment [12], 7.1%. Moreover, the inhibition in experiment [13] amounted to 13.3%; in experiment [14] it was 4.07%; in [15] it was 6.71%; in [16] it was 3.95%; in [17], 6.05%; in [18] it was 5.08%. For the same compound, the inhibition is 10.8% in experiment [19] and 4.43% in experiment [20].
Regarding `c1ccc(-c2n[nH]cc2-c2ccnc(-c3ccc(OCCN4CCOCC4)cc3)c2)nc1`, the inhibition in experiment [1] was 5.56%; in experiment [2], 5.26%; in [3], 3.99%; in experiment [4], -1.14%; in experiment [5], -0.78%; in [6], 0.04%. Also, the inhibition in experiment [7] was -2.45%; in experiment [8], -6.26%; in experiment [9], -0.03%; in [10] it was 1.5%; in [11], 1.95%; in experiment [12], -1.9%. The inhibition in [13] is -3.08%; in [14], -1.89%; in experiment [15] it was -0.96%; in experiment [16], 0.38%; in experiment [17], 1.39%; in experiment [18] it was -1.07%. The inhibition was -0.62% in experiment [19] and -2.46% in experiment [20].
Regarding `NCc1ccc(-n2c(-c3nonc3N)nc3cnccc32)cc1`, the inhibition in experiment [1] worked out at 45.2%; in experiment [2], 16.4%; in experiment [3], 68.5%; in [4], 1.5%; in experiment [5], 1.55%; in experiment [6] it was 5.74%. The inhibition stood at 11.6% in experiment [7]; 5.87% in experiment [8]; 15.8% in experiment [9]; 4.35% in experiment [10]; 11.6% in [11]; 9.68% in experiment [12]. The inhibition in [13] amounted to 32.2%; in experiment [14] it was 3.06%; in [15], 3.08%; in experiment [16], 3.56%; in experiment [17], 9.76%; in experiment [18], 5.74%. In addition, the inhibition in experiment [19] was found to be 8.48%; in experiment [20], 3.49%.
Regarding `FC(F)(F)c1cccc(Nc2nccc(-c3cnn4nc(-c5ccccc5)ccc34)n2)c1`, the inhibition in experiment [1] is 1.06%; in experiment [2] it was -0.15%; in experiment [3] it was -0.3%; in [4], 0.76%; in experiment [5], 0.4%; in experiment [6], -0.41%. Besides, the inhibition in experiment [7] is 7%; in [8], 2.43%; in experiment [9], 5.47%; in experiment [10], -0.2%; in experiment [11] it was 4.35%; in [12], 1.23%. Further, the inhibition in experiment [13] is 2.01%; in experiment [14], 1.62%; in experiment [15], 0.24%; in experiment [16], -0.33%; in experiment [17] it was 1.52%; in experiment [18] it was 2.48%. For the same compound, the inhibition in [19] turned out to be 2.54%; in experiment [20] it was 2.27%.
`O=C(Nc1ccc(Oc2ccc3[nH]c(NC(=O)c4ccccc4)nc3c2)cc1)Nc1cc(C(F)(F)F)ccc1F`: the inhibition was -0.13% in [1]; 0.85% in experiment [2]; -0.27% in experiment [3]; 0.86% in experiment [4]; 0.98% in [5]; 5.14% in experiment [6]. Moreover, the inhibition in [7] was determined as 9.55%; in [8], 6.29%; in [9], 6.45%; in [10], 0.91%; in experiment [11] it was 4.56%; in experiment [12], 2.04%. The inhibition is 0.69% in experiment [13]; 1.68% in [14]; 0.74% in [15]; 3.86% in experiment [16]; 3.79% in [17]; 2.09% in experiment [18]. Besides, the inhibition came to 2.88% in experiment [19] and 1.66% in [20].
